High-throughput results deposited in PubChem by National Center for Advancing Translational Sciences (NCATS).
Most compounds without a hit are left out; they make up all but 6.5% or so of the library.
VACV Venus inh = vaccinia inhibition (Venus reporter) | Vaccinia virus Venus reporter expression, fluorescence | Potency, µM (series often up to 36.5 µM), for the others: at the top dose activity change, negative = inhibition, usual class: inhibitors | 0.46% of 330,000 active | AID 720580; calls by dose curve; tested in A549 cells; note: potency is the fitted concentration of half-maximal effect; nearly all actives have a fitted effect of over 30% in size
Vaccinia mCherry = vaccinia inhibition (mCherry reporter); Vaccinia virus mCherry reporter infection, fluorescence; Potency, µM (series often up to 36.5 µM), for the others: at the top dose activity change, negative = inhibition, hits mostly inhibitors; 0.63% of 310,000 active; calls by dose curve; tested in A549 cells; note: potency is the fitted concentration of half-maximal effect; nearly all actives have a fitted effect of over 35% in size
HCMV antiviral = human cytomegalovirus inhibition | 4.5% of 410,000 active | activity change, negative = inhibition, % at 57.5 µM | HFF cells, HCMV-luciferase reporter, 72 h; active compounds read low; in the data active = activity change below about -60%; inconclusive = no clear call, values can overlap the other calls; inactive = above about -39%
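Human foreskin fibroblasts infected with luciferase-reporter HCMV at MOI 1 PFU/cell, compounds at two doses. Luciferase measured 72 h post infection; normalized to buffer-only basal and Salinomycin (10uM) controls.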
Lassa entry inh = Lassa virus entry inhibition; Lassa virus pseudotype entry inhibition, cell reporter; Potency, µM (series often up to 37.9 µM), inactives show at the highest dose activity change, negative = inhibition, usual class: inhibitors; 1.2% of 300,000 active; AID 540256; calls by dose curve; tested in HEK293 cells; note: potency is the fitted concentration of half-maximal effect; nearly all actives have a fitted effect of over 50% in size
Marburg entry inh = Marburg virus entry inhibition | Potency, µM (series often up to 37.8 µM), for the others: at the highest dose activity change, negative = inhibition, usual class: inhibitors | 1.8% of 300,000 active | Marburg virus pseudotyped entry inhibition, cell reporter; calls by dose curve; tested in HEK293 cells; note: potency is the fitted concentration of half-maximal effect
FMDV inh = blocks foot and mouth disease virus. FMDV antiviral cell-based qHTS. Potency, µM (highest dose often 57.9 µM), inactives show at the highest dose activity change, negative = inhibition, usual class: inhibitors. 1.2% of 410,000 active. AID 1159524; calls by dose curve; tested in HEK293T cells; note: read-out not given here; potency is the fitted concentration of half-maximal effect; nearly all actives have a fitted effect of over 45% in size
* marks the source's active call; other numbers are inactive results; i = inactive; ? = inconclusive; · = not tested or not shown; ! = not confirmed by another sample; [ ] = dose if it differs, or a comment. % is set by controls: 0 for no effect and ±100 for the full control effect.

SMILES | VACV Venus inh | Vaccinia mCherry | HCMV antiviral | Lassa entry inh | Marburg entry inh | FMDV inh
COc1ccc(OC)c(NC(=O)CS(=O)(=O)Cc2nc(-c3ccc(C)cc3)oc2C)c1 | -19.6% | -10.3% | -5.9 | 5.2%[46.1 µM] | 11.8%[46.1 µM] | -4.4%
Cc1ccc(Cn2cc(CCC(=O)NC3CCCCC3)c3ccccc32)cc1 | -17.7% | -14.4% | ? | -9.1%[46.1 µM] | · | -15.5%
CCc1ccccc1NC(=S)N(CCCN(C)C)Cc1cc2cc3c(cc2[nH]c1=O)OCO3 | 5.7% | -6.5% | -75.2* | 11.6% | ? | -13.1%
c1ccc(-c2nc(N3CCCCCC3)c3ccccc3n2)nc1 | 5.01µM* | · | -99.0* | 3.98µM* | ? | 25.1µM*
CC(=O)O[C@@H]1C[C@H]2C(C)=C[C@H]3OC(=O)[C@@H](C)[C@H]3C[C@H]2[C@]1(C)O | -7.6% | -12.4% | -17.6 | · | · | -16.5%
CC1=CC(=O)C2=C(C)C[C@H](OC(=O)Cc3ccccc3)C3[C@H](OC(=O)[C@H]3C)C12 (stereo partly specified) | · | · | · | · | · | -20.0%
CCCCOc1ccc(CSCCN=C(N)N)cc1 | ? | ? | -62.1* | ? | ? | -11.5%
O=C1CCC2S/C(=C/Nc3ccc(C(F)(F)F)cc3)C(=O)N12 (stereo unspecified) | -16.0% | -3.8% | -77.8* | ? | ? | 8.91µM*
C[C@@H]1CN([C@@H](C)CO)C(=O)CCCn2cc(nn2)CO[C@H]1CN(C)C(=O)Nc1cccc(F)c1 | · | · | -17.3 | · | · | ·
O=C(Cn1nnc(N2CCOCC2)n1)NN=Cc1ccccc1Cl | · | · | -12.5 | · | · | ·
C[C@H]1CN=C(N(C)C)N1CCc1ccccc1 | -2.0% | i | -66.6* | · | · | 3.0%
O=C(/C=C/c1ccc([N+](=O)[O-])s1)N1CCCCC1 | 14.1µM* | ? | ? | ? | 8.91µM* | 4.0%
Cc1nc2c(OCC(=O)c3ccc(F)cc3)cccn2c1N(C)Cc1cccs1 | -11.1% | 16.7% | 16.1 | · | · | 22.6%
CCn1c(NCc2ccccc2NS(=O)(=O)c2ccc(C)cc2)nc2ccccc21 | ? | ? | 35.2 | ? | 20.6µM* | -1.1%
COc1ccc(NC(=O)C(NC(=O)Cc2cccs2)c2ccccc2)cc1 (stereo unspecified) | -16.7% | -0.9% | -67.7* | -0.9% | ? | 24.4%
C=CC[C@@H](CC(=O)N[C@H](CO)Cc1ccccc1)C(=O)N[C@@H](C)COC(=O)[C@@H](CC=C)Cc1ccc(F)cc1 | -20.5% | ? | -17.4 | · | · | ?
Oc1c(C(c2ccccn2)N2CCC(Cc3ccccc3)CC2)cc(Cl)c2cccnc12 (stereo unspecified) | ? | ? | -89.5* | ? | ? | 22.4µM*
O=C(Nc1ccc(C(F)(F)F)cc1)N[C@H]1CC[C@@]23CCCN2C(=O)CCC[C@H]3C1Cc1ccccc1 (stereo partly specified) | · | · | -22.6 | · | · | ·
CC(=O)N1CCN(Cc2nc3cc(NC(=O)COc4cccc(C)c4)ccc3n2C)CC1 | -8.7% | ? | -62.7* | -23.3%[46.1 µM] | ? | ?
O=C(c1ccc2nc(Cc3ccccc3F)oc2c1)N1CCCC1 | -10.4% | -21.7% | 155.1 | 6.31µM* | ? | 24.6%
COc1ccc(C(=O)N2N=C(c3ccccc3)CC2(O)C(F)(F)F)cc1 (stereo unspecified) | 0.0% | -7.2% | -3.3 | ? | 12.6µM* | -15.4%
O=S(=O)(NCCc1csc2nc(-c3ccccc3)nn12)c1cccs1 | -14.8% | -9.5% | -36.6 | -9.0%[46.1 µM] | · | 2.5%
COc1ccc(Nc2c3c(nc4ccccc24)CCC3)cc1Cl | ? | ? | -18.6 | -27.5%[46.1 µM] | ? | ?
C[C@@H]1CN([C@@H](C)CO)C(=O)CCCn2cc(nn2)CO[C@H]1CN(C)C(=O)Nc1cccc(C(F)(F)F)c1 | · | · | -12.8 | · | · | ·
COc1ccc(S(=O)(=O)N(CC(=O)NCCc2ccccc2)c2ccc(Cl)cc2)cc1 | -9.2% | -5.2% | 16.7 | 1.4%[46.1 µM] | 1.1%[46.1 µM] | -3.4%
SMILES | VACV Venus inh | Vaccinia mCherry | HCMV antiviral | Lassa entry inh | Marburg entry inh | FMDV inh
CCn1c(CSCc2ccccc2)n[nH]c1=S | -2.2% | -5.4% | -73.1* | -11.6% | 1.2%[46.1 µM] | -7.7%
COc1ccc(CCSc2n[nH]c(C(C)C)n2)cc1 | -15.0% | -9.6% | · | · | · | ·
O=C(C1CCN(S(=O)(=O)Cc2ccccc2)CC1)N1CCN(c2ccccc2F)CC1 | 3.8% | -1.3% | 2.4 | 1.0%[46.1 µM] | 13.8%[46.1 µM] | -28.8%
O=C1CCN(Cc2ccc(O)cc2)CCN1CCO | -12.1% | -11.1% | -67.5*! | · | · | -10.9%
CC(NC(=O)C(NC(=O)OCc1ccccc1)C(C)O)C(=O)OCc1ccccc1 (stereo unspecified) | · | · | 13.1 | · | · | ·
COc1cc(C2NC(=S)NC(C)=C2C(=O)c2ccccc2)ccc1O (stereo unspecified) | -3.8% | -1.3% | -3.0 | 0.2% | ? | -21.9%
Cc1nnc(SCC(=O)Nc2nccs2)o1 | -8.8% | -1.1% | -61.3* | 2.0%[46.1 µM] | 31.4%[46.1 µM] | 18.5%
CCCC(=O)N1CCCC(c2cc(C(=O)Nc3ccccc3)no2)C1 (stereo unspecified) | -7.0% | -3.0% | ? | · | · | 20µM*
CCOn1c(=O)c(-c2ccc(C)cc2)[n+]([O-])c2ccccc21 | · | · | -60.3* | · | · | 0.9%
COc1cc(NC(=O)CN(C)S(=O)(=O)c2ccc3c(c2)CCCC(=O)N3)cc(OC)c1OC | 5.2% | -2.6% | -0.6 | 24.5%[46.1 µM] | · | -22.1%
CCOc1cccc(C(=O)N(Cc2ccc(CC)cc2)C2CCS(=O)(=O)C2)c1 (stereo unspecified) | -21.0% | -19.9% | 24.8 | -1.2%[46.1 µM] | -16.4%[46.1 µM] | -7.1%
O=C1CCN(Cc2ccccc2)CCN1CCO | -13.4% | i | ? | · | · | -5.2%
Cc1cccc(NC(=O)c2ccc([N+](=O)[O-])s2)c1C | · | · | -66.2* | 2.5% | -37.1% | 1.9%
C#CCOCCOCCOCCNc1nc(N2CCN(C(=O)CCCCCCCCCCNC(=O)[C@H](CO)n3cc(CCCSC)nn3)CC2)nc(N2CCN(C(=O)CCCCCCCCCCNC(=O)[C@H](CCCN=C(N)N)n3cc(C[C@@H](C)CC)nn3)CC2)n1 | 11.2µM* | -18.7% | · | · | · | ?
O=Cc1cc2c3c(c1)CCCN3CCC2 | -8.2% | -14.9% | · | · | · | ·
Cc1c(C(=O)OC2CCCC2)[nH]c2c1C(=O)CC(c1ccco1)C2 (stereo unspecified) | ? | ? | -94.8* | · | · | ?
CC(=O)Nc1ccc(C(=O)N(C)C(C(=O)Nc2ccc(C)cc2)c2ccccn2)cc1 (stereo unspecified) | -0.9% | -8.9% | -62.7* | -10.9% | 10.1% | -8.4%
C=CC[n+]1ccc(/C=C2\C=Cc3cc(C)ccc3N2CC)c2ccccc21 | · | · | · | · | · | 35.5µM*
O=C1NC[C@H](c2ccccc2)N(CCCCC2CCCCC2)C1=O | ? | 2.24µM* | -4.2 | · | · | -22.9%
O=C(N(c1ccccc1)c1ccccc1)N(c1ccccc1)c1ccccc1 | · | · | 13.1 | · | 4.8% | -28.8%
COc1ccc(/C=C2/CCC(CN3CCOCC3)C2=O)cc1 (stereo unspecified) | 4.6% | i | -98.2* | 12.6µM* | ? | 17.8µM*
CC(C)C[C@H]1C(=O)N2CCC[C@H]2[C@]2(O)O[C@](NC(=O)C3C=C4c5cccc6[nH]c(Br)c(c56)C[C@H]4N(C)C3)(C(C)C)C(=O)N12 (stereo partly specified) | -28.8% | -15.2% | -26.2 | · | · | ?
O=C(O)c1cc(=O)c2c3nc4ccccc4oc-3cc(=O)c2[nH]1 | -10.5% | -9.9% | · | · | · | ·
CCCSc1nnc2c(n1)OC(c1sccc1C)Nc1ccccc1-2 (stereo unspecified) | -5.6%[7.34 µM] | -9.4%[7.34 µM] | 43.2 | 28.1%[46.1 µM] | ? | 26.8%
O=C(CNC(=O)c1ccco1)OCC(=O)c1ccc([N+](=O)[O-])cc1 | -2.3% | i | -63.7* | -17.2% | 3.7%[46.1 µM] | -1.2%
CCCN(CC1CC1)c1cc2c(c3c1ccn3C)C1CCC2C1 (stereo unspecified) | -1.5% | i | -62.2* | · | 3.15µM* | -22.4%
Cc1cccc2c(=O)cc(CSCC(=O)Nc3ccc(Cl)cc3)[nH]c12 | -5.2% | 19.4% | -0.8 | -2.9%[46.1 µM] | · | -27.3%
